Test results from the supplement of paper PMC6555819.

Assays:
Assay in all cases: PBM binding z-score (relative to random genomic background probes); higher = stronger binding; sequences stand for … in GC…GCGATTGACAGCGTAGAATGAAGG
[1] = tested on: FXR:RXRa (NR concentration 270 nM, RXRa partner concentration 90 nM)
In short: (§1)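 Random background probes are the reference for binding z-scores. These scores derive from regression-normalized fluorescence on custom Agilent 4×180K protein-binding microarrays incubated 1 h with ligand-free nuclear receptor dimers. Binding was detected with antibodies against each partner (one per run).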

[2] = tested on: LXRa:RXRa (NR concentration 270 nM, RXRa partner concentration 90 nM)
In short: as §1

[3] = tested on: LXRa homodimer (NR concentration 270 nM)
In short: as §1

[4] = tested on: LXRb:RXRa (NR concentration 270 nM, RXRa partner concentration 90 nM)
In short: as §1

[5] = tested on: LXRb homodimer (NR concentration 270 nM)
In short: as §1

[6] = tested on: PPARa:RXRa (NR concentration 270 nM, RXRa partner concentration 90 nM)
In short: as §1

[7] = tested on: PPARg:RXRa (NR concentration 180 nM, RXRa partner concentration 90 nM)
In short: as §1

[8] = tested on: PPARg:RXRa 270nM:90nM, anti-RXR (NR concentration 270 nM, RXRa partner concentration 90 nM)
In short: as §1

[9] = tested on: PPARg:RXRa 30nM:10nM, anti-RXR (NR concentration 30 nM, RXRa partner concentration 10 nM)
In short: as §1

[10] = tested on: PPARg:RXRa 90nM:30nM, anti-RXR (NR concentration 90 nM, RXRa partner concentration 30 nM)
In short: as §1

[11] = tested on: PPARg:RXRa DBDmut IVT, anti-RXR (DBD mutation: RXRa K156A/R161A, NR concentration 270 nM, RXRa partner concentration 90 nM)
In short: as §1

[12] = tested on: PPARg:RXRa IVT, anti-PPARg (NR concentration 270 nM, RXRa partner concentration 90 nM)
In short: as §1

[13] = tested on: PPARg DBDmut:RXRa IVT, anti-PPARg (DBD mutation: PPARg1 K132A/R137A, NR concentration 270 nM, RXRa partner concentration 90 nM)
In short: as §1

[14] = tested on: PPARg DBDmut IVT, anti-PPARg (DBD mutation: PPARg1 K132A/R137A, NR concentration 270 nM)
In short: as §1

[15] = tested on: PPARg homodimer (NR concentration 180 nM)
In short: as §1

[16] = tested on: PXR:RXRa (NR concentration 270 nM, RXRa partner concentration 90 nM)
In short: as §1

[17] = tested on: PXR homodimer (NR concentration 270 nM)
In short: as §1

[18] = tested on: RARa:RXR (NR concentration 270 nM, RXRa partner concentration 90 nM)
In short: as §1

[19] = tested on: RARa homodimer (NR concentration 270 nM)
In short: as §1

[20] = tested on: RARb:RXRa (NR concentration 270 nM, RXRa partner concentration 90 nM)
In short: as §1

Row | Sequence | PBM binding z-score [1] | PBM binding z-score [2] | PBM binding z-score [3] | PBM binding z-score [4] | PBM binding z-score [5] | PBM binding z-score [6] | PBM binding z-score [7] | PBM binding z-score [8] | PBM binding z-score [9] | PBM binding z-score [10] | PBM binding z-score [11] | PBM binding z-score [12] | PBM binding z-score [13] | PBM binding z-score [14] | PBM binding z-score [15] | PBM binding z-score [16] | PBM binding z-score [17] | PBM binding z-score [18] | PBM binding z-score [19] | PBM binding z-score [20]
1 | AGTCAAAGTTCACTAGGTAGCGTAAGATTCAGCT | 5.23 | 5.4 | 3.04 | 2.9 | 0.743 | 4.13 | 6.27 | 6.17 | 2.76 | 5.22 | 1.37 | 3.4 | 0.246 | 0.621 | 2.62 | 4.12 | 2.83 | 3.01 | 1.33 | 4.68
2 | TCGAGTAGTTTAGTCGGGGCATTCAGCCAACATA | -0.125 | -0.295 | -0.441 | 0.256 | -0.38 | 0.346 | -0.694 | 0.0847 | 0.837 | 0.633 | 1.24 | -0.182 | -0.281 | -0.699 | -0.472 | 0.139 | -0.0137 | 0.146 | -0.408 | 0.0588
3 | TCATTTAGGTAAACAGGTGAAAGTCCGTAAGTTA | 1.47 | 1.13 | 0.719 | 1.04 | 0.705 | 2.37 | 2.24 | 3.73 | 4.42 | 3.99 | 3.9 | 3.97 | 1.38 | 1.49 | 1.97 | 1.01 | 0.929 | 1.52 | 1.74 | 1.08
4 | CGAACTAGGTCATCCAGGACTGTGAATACATTGA | 4.52 | 2.4 | 0.426 | 2.06 | 0.107 | 4.84 | 7.64 | 6.38 | 4.23 | 5.82 | 8.21 | 8.17 | 6.94 | 2.3 | 3.35 | 1.48 | 0.582 | 2.24 | 0.701 | 3.73
5 | CCAGACAGGTGAGAAGATAACTCAGCCTCGATTA | 0.0426 | 0.15 | -0.0638 | -0.14 | -0.471 | -0.179 | 0.576 | -0.087 | -0.116 | 0.155 | 0.896 | 0.216 | -0.0942 | -0.455 | 0.364 | 0.081 | 0.476 | 0.117 | 0.792 | 0.241
6 | ATCGAAAGGTCGTGAGGCGAGTATACAGAAAGGC | 5.83 | 4.11 | 0.273 | 3.21 | 0.391 | 5.07 | 3.85 | 4.18 | 1.56 | 2.61 | 0.466 | 1.91 | 1.82 | 1 | 1.5 | 2.96 | 0.0504 | 3.69 | 0.41 | 4.1
7 | CTACCAAGGTGAACAAGGTCGTTGAATACTATTC | 1.52 | 1.23 | 0.0934 | 1.87 | -0.659 | 2.68 | 1.19 | 1.39 | 0.333 | 0.702 | 2.52 | 2.79 | 0.336 | 0.338 | 0.802 | 2.75 | 2.05 | 2.46 | 0.109 | 2.03
8 | ACTTACGGGTGAACGAGGTTATAGCACGCGTATA | 0.972 | 1.28 | 0.16 | 1.21 | -0.375 | 2.36 | 1.73 | 1.35 | 0.333 | 0.745 | 2.06 | 2.61 | 0.498 | 1.4 | 0.965 | 1.75 | 0.287 | 2.01 | 0.821 | 1.19
9 | AGTCAAAGTTCACTAGGTAACGTAGGATTCAGCT | 5.02 | 4.93 | 3.02 | 2.92 | 0.939 | 4.65 | 7.24 | 6.38 | 3.58 | 5.79 | 2.76 | 4.99 | 0.535 | 0.509 | 2.04 | 3.89 | 2.85 | 2.82 | 0.778 | 4.83
10 | TCATATAGGTAATACAGGCGAAAGTCGGCATCTA | 0.743 | 0.759 | 0.19 | 0.501 | -0.147 | 1.06 | 0.851 | 2.29 | 4.01 | 3.08 | 3.6 | 2.22 | 1.28 | 0.916 | 0.655 | 0.46 | 0.00877 | 0.48 | 0.962 | 0.247
11 | TCAAGTAGGTTAGTCGGGGCATTCAGCCAACATA | 0.926 | 0.645 | 0.0892 | 1.03 | 0.134 | 1.68 | 1.07 | 2.48 | 3.63 | 3.14 | 4.81 | 4.14 | 0.386 | 1.15 | 1.35 | 0.801 | 0.708 | 0.739 | 0.814 | 0.917
12 | CGAACTAGGTCAGTACAGGACAGTGAAGGATGAT | 1.58 | 1.83 | -0.0342 | 0.493 | -0.478 | 3 | 4.93 | 4.25 | 1.71 | 3.39 | 7.48 | 7.01 | 0.814 | 0.573 | 1.07 | 0.911 | -0.456 | 0.671 | 0.153 | 3.04
13 | ACTAGCAGGCCAAGTGTGGGTCACTCAAACAAAG | -0.167 | 0.206 | -0.486 | 0.691 | -0.959 | 2.19 | 0.66 | 1.38 | -0.102 | 0.685 | 2.05 | 2.79 | -0.334 | -0.527 | 0.309 | 0.546 | -0.107 | 1.35 | -1.55 | 1.79
14 | AGTCAGAGTTCACTAGGTAACGTAAGATTCAGCT | 4.41 | 4.52 | 2.25 | 2.64 | 0.624 | 4.54 | 5.57 | 5.35 | 2.12 | 4.4 | 2.59 | 4.05 | 1.02 | 0.611 | 2.37 | 4.41 | 3.8 | 2.72 | 0.385 | 3.97
